Laboratory results: PubChem BioAssay (NCI)
This is part of a sample that, as a whole, favours compounds with a hit. Of some 79,000 tested, about 15% had one in any assay. Rule as the data show it: active = growth inhibition above about 70%; inactive = the rest.

Experiments:
[1] = NCI Yeast Anticancer Drug Screen. Data for the rad50 strain (AID 155);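 also: 0% = growth of vehicle-only cultures of the same strain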; details: S. cerevisiae rad50 strain growth inhibition; at 50.0 µM; stronger effect = higher value
In short: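 Compounds were tested on a yeast strain with an engineered DNA damage repair alteration; the reported value is growth inhibition normalised to vehicle treatment.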

[2] = NCI Yeast Anticancer Drug Screen. Data for the mec2-1 strain (AID 157); details: S. cerevisiae mec2-1 strain, at 50.0 µM, stronger effect = higher value
In short: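 Readout is yeast growth inhibition, normalised to vehicle-treated controls, in the mec2-1 strain exposed to compound.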

[3] = NCI Yeast Anticancer Drug Screen. Data for the sgs1 mgt1 strain (AID 161);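 also: 0% = growth of cultures given vehicle only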; details: S. cerevisiae sgs1 mgt1 strain, at 50.0 µM, stronger effect = higher value
In short: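 Growth of a repair-deficient yeast mutant was monitored after compound treatment and expressed as inhibition relative to vehicle-treated cultures.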

[4] = NCI Yeast Anticancer Drug Screen. Data for the cln2 rad14 strain (AID 165);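 also: 0% = growth equal to vehicle treated cultures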; details: S. cerevisiae cln2 rad14 strain, at 50.0 µM, stronger effect = higher value
In short: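 Relative to vehicle controls, growth inhibition of compound-treated cln2 rad14 yeast was recorded.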

[5] = NCI Yeast Anticancer Drug Screen. Data for the bub3 strain (AID 167); details: S. cerevisiae bub3 mutant strain, at 50.0 µM, stronger effect = higher value
In short: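 Growth of a checkpoint-deficient yeast mutant is measured after compound exposure. Values represent inhibition relative to vehicle.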

[6] = NCI Yeast Anticancer Drug Screen. Data for the mlh1 rad18 strain (AID 175); details: S. cerevisiae mlh1 rad18 strain growth inhibition; at 50.0 µM; stronger effect = higher value
In short: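 Test agents were incubated with a yeast strain of defined genotype (DNA damage repair defect). Inhibition of growth was derived by comparison with vehicle-exposed cultures.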

Measured: growth inhibition

O=C(O)/C=C\c1ccc(OC(=O)c2ccccc2)cc1
inactive: [1] -1.1% | [2] -12.6% | [3] -21% | [4] -24.6% | [5] -4.95% | [6] 33.1%

CCOC(=O)N1CC2CCc3c(ccc4ccccc34)N2C1=O (stereo unspecified)
inactive: [1] -2.35% | [2] 10.5% | [3] -4.5% | [4] -3.6% | [5] 7.4% | [6] 14.2%

CCn1c(=O)c2ccccc2c2cc([N+](=O)[O-])ccc21
inactive: [1] 7.65% | [2] 18.1% | [3] 2.75% | [4] 17.1% | [5] 12.2% | [6] -2.7%

O=C1CN(/C=C(\c2ccccc2)S(=O)Cc2ccccc2)C(=S)N1 (stereo unspecified)
inactive: [1] -19.9% | [2] -29.5% | [3] -28.4% | [4] -7.7% | [5] 0% | [6] -24.2%

N#C/C(=C/N1C(=O)CC(=O)NC1=S)c1cccc(Cl)c1
inactive: [1] -30.7% | [2] -14.3% | [3] -31.2% | [4] 18.2% | [5] -28.8% | [6] -48.5%

Cc1ccc(NC(=O)OCC(COc2ccc(Cl)cc2Cl)OC(=O)Nc2ccc(C)cc2)cc1 (stereo unspecified)
inactive: [1] -27.8% | [2] -24.9% | [3] -0.55% | [4] 16.1% | [5] 11.2% | [6] 9.05%

CN(C)c1ccc(N=Cc2ccc(O)cc2)cc1
inactive: [1] 10.9% | [2] 0.55% | [3] -4.6% | [4] 2% | [5] 2.9% | [6] 7%

OCC(O)C(O)C(CN=Cc1ccccc1O)N=Cc1ccccc1O (stereo unspecified)
inactive: [1] 5.05% | [2] 1% | [3] 3% | [4] -26.1% | [5] 12.9% | [6] -2.45%

O=c1[nH]nc(Cc2ccccc2)n1CCCl
inactive: [1] 16.9% | [2] 13.8% | [3] 15.6% | [4] -3.7% | [5] 8.35% | [6] 11.5%

CCCCCCC(=O)/C=C/c1ccccc1OC
inactive: [1] 9.15% | [2] -12.2% | [3] -3.55% | [4] -20.4% | [5] 2.3% | [6] -14.1%

C=C(Cl)C(Cl)(CBr)CCC(Br)C(C)(C)Cl (stereo unspecified)
inactive: [1] 20.6% | [2] 41% | [3] 51.5% | [4] 22.4% | [5] 42.6% | [6] -22.8%

C=C(C)CNC(=S)N(N)c1ccc(OC)cc1
inactive: [1] 39.5% | [2] 9.75% | [3] 16.6% | [4] -2.2% | [5] 12.4% | [6] 36.1%

CC1CN(N)C(=O)O1 (stereo unspecified)
inactive: [1] -3.9% | [2] -18.4% | [3] -19% | [4] 2.9% | [5] 2.6% | [6] -21.9%

NCCC(=O)NCCSSCCNC(=O)CCN
inactive: [1] -8.45% | [2] 11% | [3] 6.25% | [4] -16.8% | [5] 6.8% | [6] 15.1%

N#CC(C(=O)O)C(c1c(Cl)cccc1Cl)C(C#N)C(=O)O (stereo unspecified)
inactive: [1] 23.2% | [2] -6.7% | [3] -0.7% | [4] -1.3% | [5] 5.25% | [6] 15.6%

CNc1ccc([N+](=O)[O-])cn1
inactive: [1] 19.9% | [2] -13.4% | [3] 31.6% | [4] 8.75% | [5] 19.9% | [6] 4.15%

CC(=O)CCC(=O)c1ccoc1
inactive: [1] 9.05% | [2] -4.2% | [3] 4.4% | [4] -10.1% | [5] -9.55% | [6] 9.25%

c1ccc(-c2nnnn2-c2ccccc2)cc1
inactive: [1] -0.5% | [2] -2.8% | [3] 7.9% | [4] -7.5% | [5] 5.4% | [6] 17.7%

OCCN(CCO)C(Cc1ccccc1)Cc1ccccc1
inactive: [1] -7.9% | [2] -9.95% | [3] -1.7% | [4] -11.1% | [5] 26.4% | [6] -22.9%

c1ccc2c3c(ccc2c1)CCC3
inactive: [1] -20.9% | [2] -42.9% | [3] -35% | [4] 10% | [5] -25.4% | [6] -12.4%

CCCCCCCCC/C=C\C(=O)O
inactive: [1] 4.6% | [2] -12.5% | [3] 10.2% | [4] -22.9% | [5] -13.8% | [6] 37%
